# TNFa cytotox: toxic to HUVEC cells under TNF alpha stimulation | HUVEC TNFalpha-stimulated, Hoechst cell count, imaging | 93,000 tested, 0.17% active | cell count reduction, % at 2 µM | AID 848;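 active = cell count reduction exceeding the screen mean by over 5 SD, scaled to untreated wells per plate, cut at about 78% in these data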;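 also: cells counted after 24 h of TNF alpha exposure following the 1 h pretreatment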
# VCAM1 TNFa inh: reduces TNF alpha induced VCAM1 expression in HUVEC. 95,000 tested, 0.48% active. inhibition, % at 2 µM. HUVEC TNFa-induced VCAM-1 immunofluorescence, high-content imaging;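 active = inhibition above the batch mean plus 3 SD, with images confirmed as a hit by eye, cut at about 37% in these data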;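 also: 0% = TNF-stimulated DMSO wells and 100% = unstimulated control wells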
# cytoskel mod: modifiers of cytoskeleton assembly. AID 836. HUVEC TNFa F-actin phalloidin imaging, high content. inhibition, % at 2 µM. 91,000 tested, 0.18% active;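 active = inhibition above the batch mean plus 3 SD and confirmed as a hit by visual image inspection, cut at about 30% in these data, passing the limit was not always enough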
# S1P2 blocker: S1P2 (human) receptor antagonism. O95136. cell-based S1P2 antagonist assay, inhibition at 5 uM. inhibition, % at 5 µM. 97,000 tested, 0.21% active; in the data active = inhibition above about 45%;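 also: CRE beta-lactamase reporter cells expressing human S1P2 stimulated with S1P; 0% = agonist at EC80 alone and 100% = agonist plus reference antagonist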
# Target sequence (O95136 whole entry, looked up): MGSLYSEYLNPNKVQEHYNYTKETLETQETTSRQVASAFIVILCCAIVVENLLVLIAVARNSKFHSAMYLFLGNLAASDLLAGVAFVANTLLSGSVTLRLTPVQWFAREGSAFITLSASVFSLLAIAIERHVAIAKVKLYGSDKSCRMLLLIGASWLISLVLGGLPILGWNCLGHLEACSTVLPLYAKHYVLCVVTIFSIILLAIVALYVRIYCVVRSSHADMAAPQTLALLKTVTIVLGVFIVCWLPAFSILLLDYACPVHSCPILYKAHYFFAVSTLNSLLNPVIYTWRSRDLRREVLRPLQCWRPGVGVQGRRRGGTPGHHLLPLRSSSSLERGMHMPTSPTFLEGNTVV
# E-sel TNF inh: blocks E-selectin expression induced by TNF alpha; HUVEC TNFa-induced E-selectin immunofluorescence, high content; inhibition, % at 2 µM; 120,000 tested, 0.71% active;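 active = inhibition above the batch mean plus 3 SD, and confirmed as a hit on visual image review, cut at about 43% in these data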;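 also: 0% = TNF-stimulated DMSO wells and 100% = unstimulated control wells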
# S1P2 agonist: S1P2 (human) receptor agonism | O95136 | S1P2-expressing cell line, agonist reporter read-out | activation, % at 4.5 µM | 97,000 tested, 0.46% active | AID 729; in the data active = activation above about 16%;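 also: 0% = vehicle low control and 100% = maximal reference agonist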
# * = called active by the depositor; . = no result given. Hits are enriched below; roughly 1.6% of the tested compounds scored in any of these assays.
SMILES,TNFa cytotox,VCAM1 TNFa inh,cytoskel mod,S1P2 blocker,E-sel TNF inh,S1P2 agonist
Cc1ccnc(-n2c(C)cc(C=O)c2C)c1,.,.,.,.,-9,.
Nc1c(C(=O)NCCN2CCOCC2)c2nc3ccccc3nc2n1CCc1ccccc1F,-13,-3,15,-38,.,45*
CCOCCCNC(=O)C(c1ccccc1)N(Cc1cccs1)C(=O)CNC(C)=O (stereo unspecified),.,.,.,.,9,.
CCOC(=O)C(CC)n1nc(C)n2c(cc3sccc32)c1=O (stereo unspecified),.,.,.,.,46*,.
CCOC(=O)C1=C(c2cccc(F)c2)NC(=S)NC1C (stereo unspecified),-16,6,16,-2,-10,-5
CCN1CCN(S(=O)(=O)c2ccc(Br)s2)CC1,.,-23,-7,2,-8,-2
C=CC(=O)Nc1ccc(Br)cc1,5,52*,-2,5,12,-1
CC(C)C[C@H](NC(=O)Nc1ccc(Oc2ccccc2)cc1)C(=O)O,.,.,.,.,11,.
c1ccc(CSc2ccc(-c3cccnc3)nn2)nc1,.,.,.,.,-35,.
Cc1ccc(-n2ncc3c(SCC(=O)NNC(=O)c4ccco4)ncnc32)cc1,.,.,.,.,7,.
O=C1CN(C(=O)c2cc3ccccc3oc2=O)C(c2ccc(F)cc2)c2cc(Br)ccc2N1 (stereo unspecified),.,.,.,.,-2,.
COc1ccc(Br)cc1CN(C)CC(=O)Nc1cc(Cl)ccc1Cl,.,.,.,.,89*,.
FC(F)(F)c1nc(-c2ccncc2)ncc1-c1nnnn1-c1ccccc1,18,4,5,24,-10,-10
O=C(CSc1nc(-c2ccco2)cc(C(F)(F)F)n1)NCCc1ccccc1,-16,-11,-1,-3,11,-2
CCOC(=O)CSc1nnc(NC(=O)c2cccc([N+](=O)[O-])c2C)s1,.,.,.,.,-15,.
COc1ccc(/C=N/n2cnnc2SCCO)cc1OC,-26,18,-10,-29,.,19*
CCOC(=O)c1cc2c(=O)n3ccccc3nc2n(Cc2ccccc2)c1=N,-19,-2,28,-13,-11,3
CC(C)CC(C(=O)N1CCOCC1)N1Cc2ccccc2C1=O (stereo unspecified),.,.,.,.,-20,.
CCNCC(O)COCC(O)CNCC (stereo unspecified),78,62*,10,0,-12,-5
NC(=O)c1cc(N2C(=O)C=CC2=O)ccc1Cl,0,1,2,14,51*,-6
O=C(c1ccc(Cl)cc1)N1CCCC(c2ccccc2)=N1,1,16,15,-4,100*,-3
COc1ccc(NC(=O)CC23CC4CC(CC(C4)C2)C3)cn1,.,.,.,.,24,.
CCN(CC)c1ccc(N2C(=O)/C(=C\c3cccs3)SC2=S)cc1,-6,12,-7,-26,12,-2
COc1cccc(N2CCN(c3ncnc4c3[nH]c3ccc(F)cc34)CC2C)c1 (stereo unspecified),26,52*,0,105*,97*,-4
Cc1ccc(CCNC(=O)C2CCCN(S(=O)(=O)c3c(C)noc3/C=C/N(C)C)C2)cc1 (stereo unspecified),-20,0,4,-6,55*,-3
SMILES,TNFa cytotox,VCAM1 TNFa inh,cytoskel mod,S1P2 blocker,E-sel TNF inh,S1P2 agonist
CC(=O)c1cccc(NS(=O)(=O)N2CCCCC2)c1,9,20,1,0,81*,-5
COc1ccc(N2C(=O)CC(Nc3ccc(C)cc3)C2=O)cc1 (stereo unspecified),-3,4,-6,-7,25,-8
CC(Sc1ccccc1)C(=O)NN=C1CCN(C)CC1 (stereo unspecified),.,.,.,.,22,.
CCCCCc1ccc(-c2ccc(=O)[nH]n2)cc1,18,79*,-47,-14,29,-2
COc1cccc(CNC(=O)CN(c2cc(C)cc(C)c2)S(=O)(=O)c2c(C)noc2C)c1,-15,1,0,14,-8,109*
CCOc1ccc2[nH]c(C)c(CN3CCCCC3)c(=O)c2c1,9,11,-2,-2,.,-2
CCC(C)NC(=O)CCc1nc2ccccc2n1-c1ccccc1 (stereo unspecified),.,.,.,.,8,.
CCc1ccc2oc(-c3cc(N)ccc3Cl)nc2c1,.,.,.,.,-34,.
CCS(=O)(=O)N1CCN(c2ccccn2)CC1,3,-18,-9,-2,-12,-7
Cc1c(C(=O)O)cnc2c([N+](=O)[O-])cnn12,.,.,.,.,18,.

# Bioassay records as filed in PubChem BioAssay.
